In PubChem BioAssay (NCI) one finds growth data, which are given here for eleven compounds.

Molecules are shown by their SMILES. This is part of a sample that, as a whole, favours compounds with a hit. Of some 83,000 tested, about 20% had one in any assay.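 Method: cells in 96-well plates; compound added at one concentration; 48 h incubation; percent growth measured; values under 10 scored active.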 A number with no mark means an inactive call. The source made the active and inactive calls.

Test systems include SR leukemia; RPMI-8226 leukemia; OVCAR-8 ovarian; OVCAR-5 ovarian; OVCAR-4 ovarian; SK-OV-3 ovarian; IGROV1 ovarian; OVCAR-3 ovarian; HS 578T breast; NCI/ADR-RES ovarian.
Common to all, as to assay: NCI-60 one-dose screen, 48 h (100 = growth as untreated, 0 = no growth, -100 = all killed)
Details in all cases: 10 µM unless noted

`CCOC(=O)c1c(NS(=O)(=O)c2ccc(C)cc2)sc2c1CCC1(C2)OCCO1`: the growth with SR leukemia was 94.3%; with RPMI-8226 leukemia, 86.7%; in the test on OVCAR-8 ovarian, 95.7%; in the test on OVCAR-5 ovarian, 88.8%; in the test on OVCAR-4 ovarian, 91.4%; in the test on SK-OV-3 ovarian, 90.1%. The growth with IGROV1 ovarian is 109%; with OVCAR-3 ovarian it was 103%; with HS 578T breast, 81.3%; in the test with NCI/ADR-RES ovarian, 98%.

Turning to `CN1C=CN(Cc2ccc(-c3ccccn3)nc2)[CH-]1.CN1C=CN(Cc2ccc(-c3ccccn3)nc2)[CH-]1.[Au+3]`, the growth with SR leukemia is 16.8%; with RPMI-8226 leukemia it was 18.1%; in the test with OVCAR-8 ovarian it was 13.3%; in the test with OVCAR-5 ovarian, 50.3%; with OVCAR-4 ovarian, 6.08% (active); in the test with SK-OV-3 ovarian, 75.4%. Also, the growth with IGROV1 ovarian is 3.06% (active); in the test on OVCAR-3 ovarian, 32.3%; in the test on HS 578T breast, 79.2%; with NCI/ADR-RES ovarian it was 101%.

`C=C[C@@H]1C[C@@H]2Cc3ccccc3N1O2`: the growth in the test with SR leukemia was 97.1%; with RPMI-8226 leukemia, 85.5%; in the test on OVCAR-8 ovarian, 106%; with OVCAR-5 ovarian, 97.4%; with OVCAR-4 ovarian it was 112%; in the test with SK-OV-3 ovarian, 114%. The growth with IGROV1 ovarian is 121%; in the test with OVCAR-3 ovarian, 121%; in the test on HS 578T breast, 100%; with NCI/ADR-RES ovarian it was 106%.

With `CCN(CC)CCOc1ccc(Cl)c(C)c1`, the growth in the test on SR leukemia was 92.3%; in the test with RPMI-8226 leukemia it was 99.9%; with OVCAR-8 ovarian it was 104%; in the test on OVCAR-5 ovarian, 101%; in the test on OVCAR-4 ovarian, 117%; with SK-OV-3 ovarian, 98.1%. For the same compound, the growth in the test on IGROV1 ovarian is 99.6%; in the test with OVCAR-3 ovarian it was 95.1%; in the test on HS 578T breast it was 103%; in the test on NCI/ADR-RES ovarian it was 102%.

Regarding `c1coc(CNc2ccnc(Nc3ccc(OCCN4CCCCC4)cc3)n2)c1`, the growth is 61.5% in the test with SR leukemia; 71.1% in the test on RPMI-8226 leukemia; -5.87% (active) in the test with OVCAR-8 ovarian; 97% in the test on OVCAR-5 ovarian; 87.6% in the test on OVCAR-4 ovarian; 103% with SK-OV-3 ovarian. In addition, the growth was 98.1% in the test on IGROV1 ovarian, 90.1% in the test on OVCAR-3 ovarian, 80.9% in the test on HS 578T breast and 104% in the test with NCI/ADR-RES ovarian.

As for `O=C(Nc1ccncc1)C(=O)c1cn(S(=O)(=O)c2ccc(Cl)cc2)c2ccccc12`, the growth was 28.3% in the test with SR leukemia; 31.4% with RPMI-8226 leukemia; 42.5% with OVCAR-8 ovarian; 64.7% in the test with OVCAR-5 ovarian; 49% in the test with OVCAR-4 ovarian; 91.7% with SK-OV-3 ovarian. Further, the growth in the test with IGROV1 ovarian is 39.7%; in the test with OVCAR-3 ovarian, -22.3% (active); in the test on HS 578T breast, 13.5%; in the test on NCI/ADR-RES ovarian it was -4.89% (active).

For the compound `CO[C@H]1NC(=O)N(S(=O)(=O)c2ccc(Cl)cc2)[C@@H]1OC`, the growth in the test on SR leukemia was 93.9%; in the test on RPMI-8226 leukemia, 96.1%; in the test on OVCAR-8 ovarian it was 106%; in the test on OVCAR-5 ovarian, 111%; in the test with OVCAR-4 ovarian, 108%; in the test on SK-OV-3 ovarian, 102%. For the same compound, the growth in the test on IGROV1 ovarian was 124%; in the test on OVCAR-3 ovarian, 108%; with HS 578T breast it was 100%; in the test with NCI/ADR-RES ovarian, 110%.

`Cc1ccc(S(=O)(=O)n2cc(C(=O)C(=O)Nc3ccncc3)c3ccccc32)cc1`: the growth was 28.8% in the test with SR leukemia; 37.5% with RPMI-8226 leukemia; 43.2% with OVCAR-8 ovarian; 57.6% in the test with OVCAR-5 ovarian; 56% in the test on OVCAR-4 ovarian; 96.6% in the test with SK-OV-3 ovarian. Further, the growth was 45.1% in the test with IGROV1 ovarian, -12.1% (active) in the test with OVCAR-3 ovarian, 23.2% in the test with HS 578T breast and 5.21% (active) in the test on NCI/ADR-RES ovarian.

Consider `Cc1cc(N/N=C/c2nc(-c3ccc(Br)cc3)oc2C)c2cc(Cl)ccc2n1`, for which the growth in the test on SR leukemia is 5.46% (active); with RPMI-8226 leukemia, -9.52% (active); with OVCAR-8 ovarian, 41.4%; in the test on OVCAR-5 ovarian it was 102%; in the test with OVCAR-4 ovarian it was -74.2% (active); with SK-OV-3 ovarian it was 104%. For the same compound, the growth is 92.6% with IGROV1 ovarian, 45.2% in the test with OVCAR-3 ovarian, 106% in the test with HS 578T breast and 69.2% with NCI/ADR-RES ovarian.

As to `Cc1c(C(=N)C(C#N)C#N)c(=N)oc2c1ccc1ccccc12`, the growth in the test on SR leukemia was 26.1%; with RPMI-8226 leukemia, 44.7%; in the test on OVCAR-8 ovarian, 80.8%; in the test with OVCAR-5 ovarian it was 104%; in the test on OVCAR-4 ovarian, 95.3%; in the test on SK-OV-3 ovarian, 104%. The growth in the test with IGROV1 ovarian was -2.09% (active); in the test with OVCAR-3 ovarian, 95.5%; in the test on HS 578T breast it was 69.8%; in the test with NCI/ADR-RES ovarian, 83.8%.

As for `COc1cc(NC(N)=NCCC(C)(C)c2ccc(C(F)(F)F)cc2)ncc1C#N`, the growth was -49% (active) in the test with SR leukemia; -48.7% (active) with RPMI-8226 leukemia; 24.4% in the test with OVCAR-8 ovarian; 47.2% in the test on OVCAR-5 ovarian; 18.9% in the test on OVCAR-4 ovarian; 56.8% with SK-OV-3 ovarian. The growth in the test on IGROV1 ovarian was 24.1%; in the test with OVCAR-3 ovarian, 24%; in the test with HS 578T breast, 63%; in the test on NCI/ADR-RES ovarian, 24.3%.
